Test results from PubChem BioAssay AID1159580 (chemical genetic matrix, 2015).
The whole screen tested about 5,500 compounds, of which about 2,000 (36%) were called active. Roughly 18% stayed inconclusive and do not appear here. Cut-off read from the data, not from the text of the source: active = normalized growth mostly below about 0.91 (no sharp cut-off); inconclusive = no clear call, values can overlap the other calls; inactive = mostly above about 0.92. The list shows a part of the results.

Experiment: chemical genetic growth profiling, strain panel (AID 1159580);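 note: tested at 20 µM; growth read once vehicle control cultures reached saturation at 30 °C; 1 = growth at the plate median or of vehicle wells; lower values mean less growth of the strain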
Conditions: growth OD
[1] = S. cerevisiae deletion strains, locus YBR229C, strain ROT2, hits give low values
[2] = S. cerevisiae deletion strains, locus YDL101C, strain DUN1, hits give low values
[3] = S. cerevisiae deletion strains, locus YDR150W, strain NUM1, hits give low values
[4] = S. cerevisiae deletion strains, locus YEL061C, strain CIN8, hits give low values
[5] = S. cerevisiae deletion strains, locus YHR030C, strain SLT2, hits give low values
[6] = S. cerevisiae deletion strains, locus YJR043C, strain POL32, hits give low values
[7] = S. cerevisiae deletion strains, locus YLR039C, strain RIC1, hits give low values
[8] = S. cerevisiae deletion strains, locus YLR262C, strain YPT6, hits give low values
[9] = S. cerevisiae deletion strains, locus YMR263W, strain SAP30, hits give low values
[10] = S. cerevisiae deletion strains, locus YMR307W, strain GAS1, hits give low values
[11] = S. cerevisiae deletion strains, locus YPL055C, strain LGE1, hits give low values

Measured: normalized growth

Cc1cc(I)c(C)cc1I
inactive: S. cerevisiae deletion strains, locus YAL013W, strain DEP1, hits give low values 1.01 | [1] 0.989 | S. cerevisiae deletion strains, locus YCL061C, strain MRC1, hits give low values 0.994 | [2] 1.02 | S. cerevisiae deletion strains, locus YDL134C, strain PPH21, hits give low values 0.986 | [3] 1.04 | [4] 0.966 | S. cerevisiae deletion strains, locus YGR078C, strain PAC10, hits give low values 1 | [5] 0.805 | S. cerevisiae deletion strains, locus YHR087W, strain rtc3, hits give low values 0.979 | [6] 0.994 | S. cerevisiae deletion strains, locus YJR075W, strain HOC1, hits give low values 0.976 | [7] 0.955 | S. cerevisiae deletion strains, locus YLR058C, strain SHM2 (second series), hits give low values 0.992 | S. cerevisiae deletion strains, locus YLR085C, strain ARP6, hits give low values 0.953 | [8] 0.872 | S. cerevisiae deletion strains, locus YML094W, strain GIM5, hits give low values 0.95 | S. cerevisiae deletion strains, locus YMR219W, strain ESC1, hits give low values 1 | [9] 0.976 | [10] 0.7 | S. cerevisiae deletion strains, locus YNL153C, strain GIM3, hits give low values 0.984 | S. cerevisiae deletion strains, locus YNL298W, strain CLA4 (second series), hits give low values 0.935 | S. cerevisiae deletion strains, locus YNL322C, strain KRE1, hits give low values 1 | S. cerevisiae deletion strains, locus YNR030W, strain Alg12, hits give low values 0.943 | [11] 0.966 | S. cerevisiae deletion strains, locus YPL241C, strain CIN2, hits give low values 0.978 | S. cerevisiae deletion strains, locus YPR135W, strain CTF4, hits give low values 0.925

CCC/C=C1\OC(=O)C2=C1CCC=C2
active: S. cerevisiae deletion strains, locus YGL086W, strain mad1, hits give low values 0.929 | S. cerevisiae deletion strains, locus YKL009W, strain mrt4, hits give low values 0.868
inactive: S. cerevisiae deletion strains, locus YBR021W, strain FUR4, hits give low values 0.967 | [1] 1.01 | S. cerevisiae deletion strains, locus YCL029C, strain bik1, hits give low values 0.978 | S. cerevisiae deletion strains, locus YDL035C, strain GPR1, hits give low values 0.952 | S. cerevisiae deletion strains, locus YDL074C, strain BRE1, hits give low values 0.945 | [2] 0.984 | S. cerevisiae deletion strains, locus YDL185W, strain tfp1, hits give low values 0.986 | S. cerevisiae deletion strains, locus YDL192W, strain arf1, hits give low values 0.972 | S. cerevisiae deletion strains, locus YDR101C, strain arx1, hits give low values 0.949 | [3] 1.02 | S. cerevisiae deletion strains, locus YDR162C, strain NBP2, hits give low values 0.993 | S. cerevisiae deletion strains, locus YDR318W, strain mcm21, hits give low values 0.998 | S. cerevisiae deletion strains, locus YDR388W, hits give low values 0.978 | S. cerevisiae deletion strains, locus YDR502C, strain sam2, hits give low values 0.957 | [4] 1 | S. cerevisiae deletion strains, locus YER110C, hits give low values 0.971 | S. cerevisiae deletion strains, locus YER155C, strain BEM2, hits give low values 1.03 | S. cerevisiae deletion strains, locus YER167W, strain BCK2, hits give low values 0.998 | S. cerevisiae deletion strains, locus YGL078C, strain dbp3, hits give low values 0.963 | S. cerevisiae deletion strains, locus YGL248W, strain PDE1, hits give low values 0.975 | S. cerevisiae deletion strains, locus YGR135W, strain pre9, hits give low values 0.965 | S. cerevisiae deletion strains, locus YGR252W, strain gcn5, hits give low values 0.974 | [5] 1.02 | S. cerevisiae deletion strains, locus YHR079C, strain IRE1 (second series), hits give low values 0.987 | S. cerevisiae deletion strains, locus YHR094C, strain hxt1, hits give low values 0.982 | S. cerevisiae deletion strains, locus YHR129C, strain ARP1, hits give low values 0.989 | S. cerevisiae deletion strains, locus YHR200W, strain rpn10, hits give low values 0.986 | S. cerevisiae deletion strains, locus YIL066C, strain RNR3, hits give low values 0.97 | S. cerevisiae deletion strains, locus YIL073C, strain SPO22, hits give low values 0.93 | S. cerevisiae deletion strains, locus YIL125W, strain kgd1, hits give low values 0.973 | S. cerevisiae deletion strains, locus YIR030C, strain dcg1, hits give low values 0.988 | S. cerevisiae deletion strains, locus YJL095W, strain BCK1, hits give low values 0.968 | S. cerevisiae deletion strains, locus YJL134W, strain LCB3, hits give low values 1.01 | S. cerevisiae deletion strains, locus YJL168C, strain set2, hits give low values 0.986 | S. cerevisiae deletion strains, locus YJL187C, strain SWE1 (second series), hits give low values 0.99 | [6] 0.956 | S. cerevisiae deletion strains, locus YKL068W, hits give low values 0.994 | S. cerevisiae deletion strains, locus YKL085W, strain MDH1 (second series), hits give low values 0.958 | S. cerevisiae deletion strains, locus YKL085W, strain MDH1, hits give low values 0.958 | S. cerevisiae deletion strains, locus YKR001C, strain vps1, hits give low values 0.963 | [7] 0.848 | S. cerevisiae deletion strains, locus YLR058C, strain SHM2, hits give low values 1 | S. cerevisiae deletion strains, locus YLR102C, strain apc9, hits give low values 0.988 | [8] 0.816 | S. cerevisiae deletion strains, locus YLR268W, strain sec22, hits give low values 0.953 | S. cerevisiae deletion strains, locus YLR330W, strain CHS5, hits give low values 1.01 | S. cerevisiae deletion strains, locus YLR342W, strain FKS1 (second series), hits give low values 0.97 | S. cerevisiae deletion strains, locus YLR371W, strain rom2, hits give low values 0.998 | S. cerevisiae deletion strains, locus YLR418C, strain cdc73, hits give low values 0.959 | S. cerevisiae deletion strains, locus YML016C, strain PPZ1, hits give low values 1 | S. cerevisiae deletion strains, locus YML032C, strain rad52, hits give low values 1 | S. cerevisiae deletion strains, locus YML124C, strain tub3, hits give low values 0.987 | S. cerevisiae deletion strains, locus YMR078C, strain ctf18, hits give low values 0.959 | S. cerevisiae deletion strains, locus YMR223W, strain ubp8, hits give low values 0.979 | [9] 1 | [10] 1.02 | S. cerevisiae deletion strains, locus YNL067W, strain RPL9B, hits give low values 0.965 | S. cerevisiae deletion strains, locus YNL233W, strain BNI4, hits give low values 0.992 | S. cerevisiae deletion strains, locus YNL250W, strain rad50, hits give low values 1.01 | S. cerevisiae deletion strains, locus YNL271C, strain bni1, hits give low values 0.971 | S. cerevisiae deletion strains, locus YNL298W, strain CLA4, hits give low values 0.959 | S. cerevisiae deletion strains, locus YNL307C, strain MCK1, hits give low values 0.969 | S. cerevisiae deletion strains, locus YNR052C, strain pop2, hits give low values 1.01 | S. cerevisiae deletion strains, locus YOL012C, strain htz1 1.31 | S. cerevisiae deletion strains, locus YOL147C, strain pex11, hits give low values 0.986 | S. cerevisiae deletion strains, locus YOR061W, strain CKA2, hits give low values 0.996 | S. cerevisiae deletion strains, locus YOR069W, strain VPS5, hits give low values 0.998 | S. cerevisiae deletion strains, locus YOR136W, strain idh2, hits give low values 0.98 | S. cerevisiae deletion strains, locus YOR144C, strain elg1, hits give low values 0.987 | S. cerevisiae deletion strains, locus YOR184W, strain ser1, hits give low values 0.926 | S. cerevisiae deletion strains, locus YOR316C, strain cot1, hits give low values 0.976 | [11] 0.969 | S. cerevisiae deletion strains, locus YPR119W, strain clb2, hits give low values 0.983 | S. cerevisiae deletion strains, locus YPR141C, strain kar3, hits give low values 0.977 | S. cerevisiae deletion strains, locus YPR163C, strain tif3, hits give low values 0.97 | S. cerevisiae deletion strains, locus YPR167C, strain met16, hits give low values 0.996 | S. cerevisiae deletion strains, strain wtn01, hits give low values 0.965 | S. cerevisiae strains, strain wild type, hits give low values 0.988
